Test [1] in a line: NCI Yeast Anticancer Drug Screen. Data for the rad50 strain (AID 155).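 Also: 0% = growth of vehicle-only cultures of the same strain.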 The note with it: S. cerevisiae rad50 strain growth inhibition; at 50.0 µM; hits give high values. In short, it runs like this:
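Compounds were tested on a yeast strain with an engineered DNA damage repair alteration; the reported value is growth inhibition normalised to vehicle treatment.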

A short description of test [2]: NCI Yeast Anticancer Drug Screen. Data for the mec2-1 strain (AID 157). Particulars: S. cerevisiae mec2-1 strain, at 50.0 µM, hits give high values. The method in brief:
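Growth inhibition is read against vehicle-treated controls after compound exposure of the mec2-1 yeast strain, which is defective in DNA damage repair or cell cycle control.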

Test [3] can be described thus: NCI Yeast Anticancer Drug Screen. Data for the sgs1 mgt1 strain (AID 161).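 Also: 0% = growth of cultures given vehicle only.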 The note with it: S. cerevisiae sgs1 mgt1 strain, at 50.0 µM, hits give high values. The method in brief: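 Percent growth inhibition was derived by comparing compound-exposed mutant yeast with vehicle-exposed cultures. The strain carries alterations in DNA damage repair.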
Test [4] is described as follows: NCI Yeast Anticancer Drug Screen. Data for the cln2 rad14 strain (AID 165).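 Also: 0% = growth equal to vehicle treated cultures.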 Particulars: S. cerevisiae cln2 rad14 strain, at 50.0 µM, hits give high values. In short, it runs like this:
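Growth inhibition, relative to vehicle-treated controls, is the read-out. The test organism is a yeast strain with defined genetic alterations, cln2 rad14.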

Test [5] can be described thus: NCI Yeast Anticancer Drug Screen. Data for the bub3 strain (AID 167). Particulars: S. cerevisiae bub3 mutant strain, at 50.0 µM, hits give high values. The method in brief: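 Growth of a checkpoint-deficient yeast mutant is measured after compound exposure. Values represent inhibition relative to vehicle.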
A short description of test [6]: NCI Yeast Anticancer Drug Screen. Data for the mlh1 rad18 strain (AID 175). Particulars: S. cerevisiae mlh1 rad18 strain growth inhibition; at 50.0 µM; hits give high values. The method in brief:
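Cells of a genetically altered yeast strain, deficient in DNA damage repair, were treated with compound. Their growth was then compared with that of vehicle-treated cultures to give inhibition.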

This is part of a sample that, as a whole, favours compounds with a hit. Of some 79,000 tested, about 15% had one in any assay. A number with no mark means an inactive call. Calls of active or inactive are those of the source. Rule as the data show it: active = growth inhibition above about 70%; inactive = the rest.

Consider `O=C(CN1CC1)NCCCCCCCNC(=O)CN1CC1`, for which the growth inhibition in test [1] is -13.4%; in test [2], 3.5%; in test [3], 1.6%; in test [4], 8.15%; in test [5], -4.15%; in test [6], 25.4%.
`CN1C(=O)N(C)C(O)C(Cl)(Br)C1=O` (centres undefined): the growth inhibition was -0.5% in test [1]; 2.5% in test [2]; 7.3% in test [3]; 26.2% in test [4]; 5.9% in test [5]; 12.7% in test [6].
Take `CCCCCCCCCCCC[C@@H](O)[C@H]1CC[C@H]([C@H](O)CCCC[C@H](O)CCCCC[C@@H](O)CC2=C[C@H](C)OC2=O)O1`: the growth inhibition is 10% in test [1]; -7.05% in test [2]; -20.8% in test [3]; -7.5% in test [4]; -1.65% in test [5]; -41.2% in test [6].
Regarding `C[N+](C)(C)CC1CCC(C[N+](C)(C)C)C1=NO` (centres undefined), the growth inhibition in test [1] was -16.3%; in test [2], 11.1%; in test [3], 4.2%; in test [4], 13.2%; in test [5], 9.75%; in test [6] it was -15.5%.
Take `COC(=O)C1=CO[C@@H](C)[C@@H]2CN3CCc4c([nH]c5cc(OC)ccc45)[C@H]3C[C@H]12`: the growth inhibition in test [1] is -43.8%; in test [2], -32.6%; in test [3] it was -34%; in test [4], -30.1%; in test [5] it was -2.05%; in test [6], -41%.
With `CCO[C@@H]1c2cc3c(cc2[C@@H](c2cc(OC)c(O)c(OC)c2)[C@H]2C(=O)OC[C@@H]21)OCO3`, the growth inhibition is 88.1% (active) in test [1]; 92.2% (active) in test [2]; 89% (active) in test [3]; 85.2% (active) in test [4]; 88.5% (active) in test [5]; 87.5% (active) in test [6].
Consider `CC1(C)CC(N)C(=O)c2ccccc21` (centres undefined), for which the growth inhibition in test [1] is 7.25%; in test [2], -20.6%; in test [3], -5.6%; in test [4], 14.2%; in test [5], -4.4%; in test [6] it was 29%.
Take `N#CC1C(=O)c2ccccc2C1=O`: the growth inhibition is -1.4% in test [1]; 4.15% in test [2]; 1.6% in test [3]; -3.35% in test [4]; 12.8% in test [5]; -1.85% in test [6].
As to `Cc1ccc2[nH]cc(CCN(C)C)c2c1`, the growth inhibition in test [1] is 22.6%; in test [2], -16.5%; in test [3], 8.25%; in test [4], 7.65%; in test [5], 10.2%; in test [6] it was 19.6%.
For `N#CCc1ccc(Br)cc1`, the growth inhibition in test [1] was 0.2%; in test [2], 0.8%; in test [3] it was 5.65%; in test [4], -16.9%; in test [5], -14.9%; in test [6], 5.8%.
Turning to `C1CC[N-]CC1.C1CC[N-]CC1.C1CC[N-]CC1.C1CC[N-]CC1.[Cl][Rh][Cl]`, the growth inhibition in test [1] was -12.5%; in test [2] it was 28.6%; in test [3], 8.5%; in test [4] it was -13.9%; in test [5], -58%; in test [6], -18.4%.
For the molecule `CCC1(Sc2ncnc3c2ncn3C2OC(CO)C(O)C2O)C(=O)NC(=O)NC1=O` (centres undefined), the growth inhibition is 4.5% in test [1]; 2.7% in test [2]; -7.95% in test [3]; 16.9% in test [4]; -6.05% in test [5]; -7.2% in test [6].
Regarding `CC(=O)c1ccccc1O.[Cr]`, the growth inhibition in test [1] is 3.05%; in test [2], -32.3%; in test [3], 19.3%; in test [4], 3.75%; in test [5], -18.3%; in test [6], 21.2%.
Regarding `CC(C)(OOC(C)(C)c1ccccc1)c1ccccc1`, the growth inhibition in test [1] was -13.1%; in test [2], -16%; in test [3] it was 4.6%; in test [4] it was -40.9%; in test [5], 6.05%; in test [6], -8.95%.
Regarding `O=P(O)(OCCc1ccccc1)Oc1ccccc1O`, the growth inhibition was -6.05% in test [1]; -4.55% in test [2]; -20.7% in test [3]; -1.15% in test [4]; -10.7% in test [5]; 13.6% in test [6].
Take `CC12CCC3C(CCC4(O)C=CCCC34C=O)C1(O)CC(O)C2c1ccc(=O)oc1` (centres undefined): the growth inhibition is -28.1% in test [1]; -46.9% in test [2]; -12.7% in test [3]; -15.8% in test [4]; -53.9% in test [5]; -16.2% in test [6].
Consider `[F][Sn]([c]1ccc(Cl)cc1)([c]1ccc(Cl)cc1)[c]1ccc(Cl)cc1`, for which the growth inhibition is 98.2% (active) in test [1]; 95.2% (active) in test [2]; 98.5% (active) in test [3]; 95.9% (active) in test [4]; 96.2% (active) in test [5]; 98.2% (active) in test [6].
As for `N#CCCCCl`, the growth inhibition in test [1] was 27.1%; in test [2] it was 15.8%; in test [3], 14.9%; in test [4], 26.1%; in test [5], 29.8%; in test [6], 30.5%.
In the case of `CCOP(=S)(OCC)N(C)C(=O)Oc1cccc(C(C)C)c1`, the growth inhibition in test [1] is 0.95%; in test [2], -1.05%; in test [3] it was 8.95%; in test [4], -6.1%; in test [5], -20.4%; in test [6], 12.2%.
